Several values for one entry are separate records, joined by “and”; a condition that tells them apart may be missing. Equal values may be shown once. A number with no mark means an inactive call. Inconclusive results are not listed. Activity calls are given as the source filed them. Unless noted, calls follow the shape of the dose curve; as a rule, active = well fitted curve in the direction sought with a large enough effect in the repeat runs; inconclusive = weak or mixed curves; inactive = no such curve, though single readings can be large; an effect the other way counts as inactive or inconclusive.

Test [1] is described as follows: qHTS assay for small molecule agonists of the p53 signaling pathway (AID 651631; calls by dose curve; also: nearly all actives have a fitted effect of over 15% in size; also: potency is read from the fitted curve at half-maximal effect). In outline:
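Beta-lactamase reporter activity under p53 response elements was quantified in HCT-116 cells by FRET fluorescence, following 16 h incubation with test compounds at 37 °C and 2 h substrate development at room temperature.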

Test [2] in a line: qHTS assay for small molecule agonists of the p53 signaling pathway - cell viability (AID 651633; calls by dose curve; also: nearly all actives have a fitted effect of over 30% in size; also: potency is read from the fitted curve at half-maximal effect). In short, it runs like this:
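p53RE-bla cells were treated with compound for 16 hours at 37 C. Cytotoxicity was then measured as CellTiter-Glo luminescence after 30 min at room temperature.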
Background: qHTS replaces the single test concentration by a dilution series.

Test [3] is described as follows: qHTS assay for small molecule disruptors of the mitochondrial membrane potential - cell viability (AID 720634; calls by dose curve; also: nearly all actives have a fitted effect of over 20% in size; also: potency is read from the fitted curve at half-maximal effect). In short, it runs like this: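 Viability of HepG2 cells is scored from ATP content by luminescence; cells are exposed to compound for 1 hr at 37 C and 5% CO2, then dosed with m-MPI dye before the CellTiter-Glo reagent.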
Test [4] is described as follows: qHTS assay for small molecule disruptors of the mitochondrial membrane potential (AID 720635). Also: potency is read from the fitted curve at half-maximal effect. In short, it runs like this:
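HepG2 cells exposed to compound 1 hr at 37C, then Mito-MPS dye 30 min. Ratio read of aggregate (540/590 nm) versus monomer (490/535 nm) fluorescence.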

Test [5] can be described thus: qHTS assay to test for compound auto fluorescence at 590 nm (red) in HepG2 cells (AID 720674). In outline: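 Seeding: 2,000 HepG2 cells/well, MEM/10% FBS, overnight 37 C. Dosing: compound vs DMSO. Incubation: 1 hr, 37 C, 5% CO2. Read: fluorescence 540 ex/590 em, Rose Bengal sodium as red reference.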
The nature of test [6]: qHTS assay to test for compound auto fluorescence at 535 nm (green) in HepG2 cells (AID 720675).
Test [7] in a line: qHTS assay to test for compound auto fluorescence at 460 nm (blue) in HEK293 cells (AID 720678). In short, it runs like this:
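Measured: blue fluorescence (Ex 405/Em 460 nm) of compound-treated HEK293 cells, incubated overnight at 37C with 5% CO2 and scaled to triamterene equivalents.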

A short description of test [8]: qHTS assay to test for compound auto fluorescence at 535 nm (green) in HEK293 cells (AID 720680).
Test [9] is described as follows: qHTS assay to test for compound auto fluorescence at 460 nm (blue) in HEK293 cell free culture (AID 720681). In outline: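 Compounds were added to cell-free DMEM with 10% FBS and fluorescence read directly. The blue channel used 405 nm excitation and 460 nm emission, with triamterene as the reference fluorophore.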
A short description of test [10]: qHTS assay to test for compound auto fluorescence at 535 nm (green) in HEK293 cell free culture (AID 720682). In short, it runs like this: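 Each library compound, or DMSO control, is added by pintool to medium alone, comprising DMEM and 10% FBS. Emission at 535 nm following 485 nm excitation is quantified against fluorescein.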
Test [11] can be described thus: qHTS assay to test for compound auto fluorescence at 590 nm (red) in HEK293 cell free culture (AID 720683). In outline:
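Cell-free wells of DMEM with 10% FBS received compound, and intrinsic fluorescence was read at excitation/emission 540/590 nm. Values expressed as equivalence to Rose Bengal sodium.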

Test [12] in a line: qHTS assay to test for compound auto fluorescence at 590 nm (red) in HepG2 cell free culture (AID 720684). In short, it runs like this:
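Rose Bengal sodium served as the reference for red signal. Test compounds were dispensed into serum-containing MEM (10% FBS) without cells, and plates were read at 540/590 nm.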

Test [13] is described as follows: qHTS assay to test for compound auto fluorescence at 535 nm (green) in HepG2 cell free culture (AID 720686).
Test [14] in a line: qHTS assay to test for compound auto fluorescence at 460 nm (blue) in HepG2 cells (AID 720687). In outline:
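HepG2 cells in MEM with 10% FBS, attached overnight at 37 C, were exposed to compound or DMSO for 1 hr at 37 C, 5% CO2. Blue fluorescence was read at 405/460 nm, with triamterene as reference fluorophore.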

Test [15] addresses Glucocorticoid receptor (Homo sapiens) (UniProt P04150). Nature of the test: qHTS assay to identify small molecule agonists of the glucocorticoid receptor (GR) signaling pathway (AID 720691; active = well fitted activation curve with a large enough effect in the signal ratio in the repeat runs, not every such curve was filed as active; the % refers to the signal ratio). In short, it runs like this: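 Compounds in DMSO, alongside positive controls, were added to GR-bla HeLa reporter cells and incubated 18 h at 37 C; GRE-driven beta-lactamase was detected by fluorescence after 2 h with FRET substrate at room temperature.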

The nature of test [16]: qHTS assay for small molecules that induce genotoxicity in human embryonic kidney cells expressing luciferase-tagged ATAD5 (AID 651632). Also: nearly all actives have a fitted effect of over 15% in size. In short, it runs like this:
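DMSO vehicle served as the control. HEK293T reporter cells, 16 hr at 37C, then 30 min Amplite at room temperature; ATAD5 induction is measured as luciferase activity.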

A short description of test [17]: qHTS assay for small molecules that induce genotoxicity in human embryonic kidney cells expressing luciferase-tagged ATAD5 - cell viability (AID 651634; calls by dose curve; also: nearly all actives have a fitted effect of over 25% in size; also: potency is read from the fitted curve at half-maximal effect). In short, it runs like this: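 Here HEK293T cells with the ATAD5 luciferase reporter are incubated with test compounds for 15.5 hr, and cytotoxicity is then gauged by measuring protease activity in live cells using fluorescence.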

Test [18] is described as follows: qHTS assay to test for compound auto fluorescence at 590 nm (red) in HEK293 cells (AID 720679). In short, it runs like this: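 Using HEK293 cells at 2,000 per well, the screen added 23 nL of each compound after cell attachment and incubated overnight (37C, 5% CO2). The plate reader then captured red-label fluorescence, Ex/Em 540/590nm.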
Test [19] is described as follows: qHTS assay to test for compound auto fluorescence at 460 nm (blue) in HepG2 cell free culture (AID 720685). In outline:
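Cell-free plates of MEM plus 10% FBS received 23 nL compound or DMSO vehicle; blue-channel (405/460 nm) intensity scored against triamterene as reference fluorophore.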
% is scaled to controls: 0 for no effect and ±100 for the full control effect.

Sequence of Glucocorticoid receptor (Homo sapiens) (P04150 whole entry, looked up): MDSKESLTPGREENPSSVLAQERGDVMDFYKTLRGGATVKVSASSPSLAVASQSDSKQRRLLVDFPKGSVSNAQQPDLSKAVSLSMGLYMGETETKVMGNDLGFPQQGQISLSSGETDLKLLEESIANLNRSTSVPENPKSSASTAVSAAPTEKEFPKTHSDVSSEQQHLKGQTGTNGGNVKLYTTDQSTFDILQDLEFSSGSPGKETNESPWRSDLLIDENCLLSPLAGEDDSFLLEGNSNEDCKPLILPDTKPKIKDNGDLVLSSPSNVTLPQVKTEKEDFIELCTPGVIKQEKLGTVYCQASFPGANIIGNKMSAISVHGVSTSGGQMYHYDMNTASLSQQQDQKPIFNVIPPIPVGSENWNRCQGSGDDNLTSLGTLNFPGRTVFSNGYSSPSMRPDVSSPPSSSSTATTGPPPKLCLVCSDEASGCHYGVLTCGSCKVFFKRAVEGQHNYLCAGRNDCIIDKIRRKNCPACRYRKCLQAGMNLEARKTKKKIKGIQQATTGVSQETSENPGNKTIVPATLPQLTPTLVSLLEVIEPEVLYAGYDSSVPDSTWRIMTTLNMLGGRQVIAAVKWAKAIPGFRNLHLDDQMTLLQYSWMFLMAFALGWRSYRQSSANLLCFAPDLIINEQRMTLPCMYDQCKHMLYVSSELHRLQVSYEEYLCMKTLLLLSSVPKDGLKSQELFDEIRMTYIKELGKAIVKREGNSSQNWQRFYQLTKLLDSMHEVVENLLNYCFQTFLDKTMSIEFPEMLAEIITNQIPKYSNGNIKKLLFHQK

As to `BrCBr`, the Potency result in test [1], in test [2], in [3], in [4], in [7] and in test [9] was “inactive” throughout. In addition, the Potency result in [14] and in test [15] was “inactive” in each case. In addition, the molecule was called inactive in [5], in test [6], in test [8], in [10], in test [11] and in [12]. Further, the molecule was classed as inactive in test [13].

`C=CCC1=C(C)C(OC(=O)C2C(C=C(C)C)C2(C)C)CC1=O` (centres undefined): the Potency result in test [16], in [17], in test [7], in test [9], in test [19] and in [14] was “inactive” in each case. In [15], the Potency entry is “inactive”. Also, the Potency was 64.8 µM (active) in [2], 11.5 µM (active) in test [3] and 5.78 µM (active) in test [4]. In addition, the result in [5], in test [6], in [18], in test [8], in test [10] and in test [11] was inactive. Moreover, the call in test [12] and in test [13] was inactive.

Consider `O=c1oc2ccccc2c(O)c1Cc1c(O)c2ccccc2oc1=O`, for which the Potency in test [1] is 0.639 µM (active); in test [2], 0.507 µM (active). Besides, the Potency result in test [16] and in test [17] was “inactive” in each case. For the same molecule, the fluorescence, relative to Rose Bengal in test [5] was -0.349% [at 18.6 µM]. Further, the results for the fluorescence, % of fluorescein control in test [6] and in [13] were 0.0236% [at 18.6 µM] and 0.114% [at 18.6 µM], respectively. Further, the fluorescence, % of triamterene in test [7] is 0.108% [at 18.6 µM]. Besides, the fluorescence, % of fluorescent control in test [18] is -0.0848% [at 18.6 µM]; in test [9], 0.0571% [at 18.6 µM]; in test [11], 0.108% [at 18.6 µM]; in [19] it was -0.0804% [at 18.6 µM]; in test [14], 0.0049% [at 18.6 µM]. Further, the fluorescence, % of fluorescein in test [8] was 0.155% [at 18.6 µM]. In addition, the activity change in test [10] is 0.109% [at 18.6 µM].

Regarding `CC(C)CCCCCCCOP(=O)(Oc1ccccc1)Oc1ccccc1`, the Potency entry in test [1], in test [2], in test [7], in test [9] and in test [14] was “inactive” each time. The outcome in test [5], in test [6], in [8], in test [10], in [11] and in test [12] was inactive. The outcome in test [13] was inactive.

On to `O=C1c2ccccc2C(=O)C1C(=O)C(c1ccccc1)c1ccc(Cl)cc1` (centres undefined), for which the Potency entry in test [16], in test [7], in test [9], in [19] and in [14] was “inactive” in each case. The Potency in test [2] was 24.3 µM (active); in [17], 3.06 µM (active); in test [3], 61.1 µM (active); in test [4] it was 0.386 µM (active). Besides, the outcome in test [5], in [6], in test [18], in test [8], in test [10] and in test [11] was inactive. The molecule was classed as inactive in test [12] and in test [13].

As for `c1ccc(Nc2ccc3ccccc3c2)cc1`, the Potency result in test [16], in test [2], in [17], in test [7], in [9] and in test [19] was “inactive” each time. Also, the Potency result in test [14] and in test [15] was “inactive” each time. The Potency in test [3] is 17.1 µM (active); in [4], 8.58 µM (active) and 13.7 µM (active). In addition, the result in [5], in [6], in test [18], in [8], in [10] and in test [11] was inactive. The molecule was classed as inactive in [12] and in test [13].

`Cc1cc(C)cc(OP(=O)(Oc2cc(C)cc(C)c2)Oc2cc(C)cc(C)c2)c1`: the Potency result in test [1], in test [16], in test [2], in test [17], in test [7] and in test [9] was “inactive” throughout. Also, the Potency result in test [19], in test [14] and in test [15] was “inactive” throughout. In addition, the Potency in test [4] was 49.3 µM (active). The molecule was classed as inactive in [5], in test [6], in test [18], in test [8], in test [10] and in [11]. Besides, the call in [12] and in [13] was inactive.

With `CCC(C)(C)C(=O)OC1=C(c2ccc(Cl)cc2Cl)C(=O)OC12CCCCC2`, the Potency in test [1] was 7.7 µM (active); in [2], 61.1 µM (active); in test [4], 9.69 µM (active). Also, the Potency result in test [17], in test [7], in test [9], in test [19] and in test [14] was “inactive” each time. The result in test [5], in [6], in test [18], in [8], in test [10] and in [11] was inactive. Moreover, the molecule was called inactive in [12] and in [13].

The values are drawn from PubChem BioAssay (Tox21).
